Results on 35 molecules are retold here after ChEMBL document CHEMBL3433997, “St. Jude Leishmania screening dataset” (2016).

Format in all cases: functional
Experiment [1] addresses Solute carrier family 2, facilitated glucose transporter member 1 (Homo sapiens) (UniProt P11166). Description: ST_JUDE_LEISH: Cytotoxicity at 2uM final concentration against transgenic Leishmania Mexicana promastigotes LmGLUT1 that are glucose transport deficient and complemented with the human glucose transporter GLUT1. Activity is measured by DNA content using SYBR green in vitro.

Experiment [2] deals with Hexose transporter 1 (Plasmodium falciparum) (UniProt O97467). Description: ST_JUDE_LEISH: Cytotoxicity at 2uM final concentration against transgenic Leishmania Mexicana promastigotes LmPfHT that are glucose transport deficient and complemented with the Plasmodium falciparum hexose transporter. Activity is measured by DNA content using SYBR green in vitro.
The target of experiment [3] is Glucose transporter (Leishmania mexicana) (UniProt O61059). Description: ST_JUDE_LEISH: Cytotoxicity at 2uM final concentration against transgenic Leishmania Mexicana promastigotes LmGT2 that are glucose transport deficient and complemented with the L. Mexicana glucose transporter 2. Activity is measured by DNA content using SYBR green in vitro.

“And” between values parts separate entries of the source, which are not always exact repeats. Equal values may be shown once.

Solute carrier family 2, facilitated glucose transporter member 1 (Homo sapiens), sequence (P11166 whole entry): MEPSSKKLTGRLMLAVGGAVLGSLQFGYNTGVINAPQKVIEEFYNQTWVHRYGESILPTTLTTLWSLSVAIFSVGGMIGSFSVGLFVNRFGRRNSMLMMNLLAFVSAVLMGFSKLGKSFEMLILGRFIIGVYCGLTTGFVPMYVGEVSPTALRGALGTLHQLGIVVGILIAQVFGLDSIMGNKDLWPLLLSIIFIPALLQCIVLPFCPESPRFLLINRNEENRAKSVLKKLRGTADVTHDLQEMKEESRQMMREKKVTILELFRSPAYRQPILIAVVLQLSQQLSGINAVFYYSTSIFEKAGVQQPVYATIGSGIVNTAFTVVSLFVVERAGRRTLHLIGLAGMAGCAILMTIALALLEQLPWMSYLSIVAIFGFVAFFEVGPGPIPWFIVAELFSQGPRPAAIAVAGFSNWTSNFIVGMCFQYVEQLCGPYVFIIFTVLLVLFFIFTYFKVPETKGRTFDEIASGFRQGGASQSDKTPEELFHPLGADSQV

For `Cc1cccc(N2CCN(Cc3cc(Cl)ccc3O)CC2)c1C`, the results for the inhibition in experiment [1], in experiment [2] and in experiment [3] were 0.93%, 1.18% and 3.25%, respectively.

`c1ccc2c(NCCCCCCCCCNc3c4ccccc4nc4ccccc34)c3ccccc3nc2c1`: the inhibition (in general, the drop in the measured response relative to a control, in per cent) is 3.03% in experiment [1], 6.11% in experiment [2] and 2.42% in experiment [3].

As for `CCc1ccc(CN2CCC(CN(C(=O)c3ccccc3)c3ccc(Cl)cc3)CC2)cc1`, the inhibition in experiment [1] was 8.24%; in experiment [2], 5.97%; in experiment [3], 5.04%.

Regarding `O=C(/C=C/c1ccc(Cl)c(Cl)c1)NCc1ccc(CN2CCC(c3c[nH]c4ccccc34)CC2)cc1`, the inhibition in experiment [1] worked out at 2.64%; in experiment [2], 2.44%; in experiment [3] it was 0.41%.

For `COCC(=O)N(Cc1ccccc1-c1ccc(CNCCc2ccccc2)cc1)C1CCN(Cc2ccccc2)CC1`, the inhibition in experiment [1] is 0.08%; in experiment [2], 0.27%; in experiment [3], -3.2%.

In the case of `CN(c1cc(NC(=O)c2ccc(F)cc2)ccn1)C1CCN(Cc2cccc(O)c2)CC1`, the figures for the inhibition in experiment [1], in experiment [2] and in experiment [3] were 2.68%, 4.98% and 6.32%, respectively.

Regarding `CC(=O)Nc1ccc(CN2CCC(N(C)c3cc(NC(=O)c4cccs4)ccn3)CC2)cc1`, the results for the inhibition in experiment [1], in experiment [2] and in experiment [3] were -1.53%, 0.83% and -0.48%, respectively.

On to `Cc1cc(-c2ncc[nH]2)ccc1-c1ccc(C(=O)N2CCc3cc4c(cc32)C2(CCN(C)CC2)CO4)cc1`, for which the inhibition is -2.79% in experiment [1], 1.74% in experiment [2] and -0.2% in experiment [3].

`CC1=C(C(=O)NC2CCC(CN3CCC(c4c[nH]c5ccccc45)CC3)CC2)Cc2ccccc21` (stereo not given): the inhibition in experiment [1] was -3.48% and -2.8%; in experiment [2], 2.28% and -2.66%; in experiment [3], -4.68% and 10.4%.

With `CCCCCCC(C)c1cc(O)c2c(c1)OC(C)(C)c1ccncc1-2` (stereo not given), the inhibition in experiment [1] is 1.12%; in experiment [2] it was 0.89%; in experiment [3], -1.19%.

Take `C[C@H](Cc1ccc(OCCCCCCOc2ccccc2)cc1)NC[C@H](O)c1cccc(Cl)c1`: the inhibition is -0.31% in experiment [1], -0.04% in experiment [2] and -0.25% in experiment [3].

Regarding `O=c1c2ccccc2nc(/C=C/c2ccc([N+](=O)[O-])cc2)n1-c1ccccn1`, the inhibition in experiment [1] was 10.9%; in experiment [2] it was 11%; in experiment [3], 6.71%.

On to `CC1(C)CCCN(C(=O)Cc2ccc3c(c2)CCCC3)C1CN1CC=CC1` (stereo not given), for which the inhibition in experiment [1] worked out at 8.1%; in experiment [2], 8.82%; in experiment [3], 8.93%.

As for `CC[C@H]1CN2CC[C@H]1C[C@H]2[C@H](OC(=O)c1ccccc1)c1cc(C#N)nc2ccc(OC)cc12`, the results for the inhibition in experiment [1], in experiment [2] and in experiment [3] were 1.81%, -0.58% and 0.6%, respectively.

Consider `O=C(NC1CCC(CN2CCC(c3c[nH]c4ccccc34)CC2)CC1)c1csc(-c2ccc(C(F)(F)F)cc2Cl)n1` (stereo not given), for which the results for the inhibition in experiment [1], in experiment [2] and in experiment [3] were 10.1%, 9.77% and 10.2%, respectively.

Turning to `O=C(c1cccs1)N(Cc1cccc(-c2ccc(CNC3CCCC3)cc2)c1)C1CCN(Cc2ccccc2)CC1`, the inhibition worked out at 10.1% in experiment [1], 10% in experiment [2] and 9.21% in experiment [3].

Take `Cc1ccc(C)c(C=CC(=O)NC2CCC(CN3CCC(c4c[nH]c5ccccc45)CC3)CC2)c1` (stereo not given): the inhibition is 1.09% and 15% in experiment [1]; 1.99% and 11.5% in experiment [2]; 1.04% and 10.2% in experiment [3].

Take `O=C(/C=C/c1ccc(Cl)c(Cl)c1)NCCCCCN1C2CCC1CC(c1c[nH]c3ccccc13)C2` (stereo not given): the inhibition in experiment [1] was 0.42%; in experiment [2], 1.9%; in experiment [3] it was 2.33%.

`COC(=O)c1ccc(CC(C)NCC(O)c2cccc(OC(F)(F)F)c2)cc1` (stereo not given): the values for the inhibition in experiment [1], in experiment [2] and in experiment [3] were 0.35%, 1.5% and 1.7%, respectively.

As to `CC[C@H]1CN2CC[C@@H]1C[C@H]2[C@H](O)c1cc(N2CCSCC2)nc2ccc(OC)cc12`, the inhibition is 3.55% in experiment [1], 3.67% in experiment [2] and -0.01% in experiment [3].

Take `COc1cccc(C(=O)C2CC2CN2CC=C(c3c[nH]c4ccc(OC)nc34)CC2)c1` (stereo not given): the inhibition was determined as 0.65% in experiment [1], 1.41% in experiment [2] and 1.94% in experiment [3].

Turning to `COc1ccc(-c2ccccc2)cc1NC(=S)NC1CCC(CN2CCC(c3c[nH]c4ccccc34)CC2)CC1` (stereo not given), the inhibition in experiment [1] is 3.8% and 4.09%; in experiment [2], 2.57% and 3.78%; in experiment [3], 0.72% and 3.03%.

Turning to `O=C(/C=C/c1ccc(Cl)c(Cl)c1)N1CCC(CN2CCC(c3c[nH]c4ccccc34)C(O)C2)CC1` (stereo not given), the inhibition in experiment [1] came out at 7.48%; in experiment [2] it was 2.3%; in experiment [3], 0.72%.

Turning to `CNCCN(C)C(=O)Oc1c(Br)c(C)nc(C)c1-c1ccc(Oc2ccc(OC(F)(F)F)cc2)cc1`, the inhibition in experiment [1] came out at 2.73%; in experiment [2], 3.16%; in experiment [3], 5.59%.

As for `CC(C)CNCc1cccc(-c2ccc(CN(C(=O)Nc3ccccc3)C3CCN(Cc4ccccc4)CC3)cc2)c1`, the inhibition in experiment [1] was determined as 2.16%; in experiment [2], 2.2%; in experiment [3], 2.04%.

For the molecule `Cc1[nH]c2ccccc2c1C1=CCN(CCCCC2(C)C(=O)Nc3cccc(F)c32)CC1` (stereo not given), the values for the inhibition in experiment [1], in experiment [2] and in experiment [3] were 0.46%, -0.62% and 0.65%, respectively.

For the molecule `CN1CCC(COC(=O)C(O)(c2ccccc2)c2ccccc2)C1` (stereo not given), the inhibition in experiment [1] is 2.1%; in experiment [2], -0.69%; in experiment [3], -0.38%.

In the case of `CNCCN(C)C(=O)Oc1c(Cl)c(C)nc(C)c1-c1ccc(Oc2ccc(OC(F)(F)F)cc2)cc1`, the inhibition in experiment [1] came out at 4.11%; in experiment [2], 4.04%; in experiment [3], 4.28%.

Turning to `CN1CCN(c2ccc3[nH]c(-c4ccc5[nH]c(-c6ccc(O)cc6)nc5c4)nc3c2)CC1`, the inhibition turned out to be 4.92% in experiment [1], 5.09% in experiment [2] and 2.92% in experiment [3].

As for `O=C(/C=C/c1ccccc1Cl)NC1CCC(CN2C3CCC2CC(c2c[nH]c4ccccc24)C3)CC1` (stereo not given), the inhibition in experiment [1] was 2.84%; in experiment [2], -0.31%; in experiment [3], 5.5%.

On to `COCCNCc1ccc(-c2ccc(CN(C(=O)Nc3ccccc3)C3CCN(Cc4ccccc4)CC3)cc2)cc1`, for which the inhibition in experiment [1] is 7.17%; in experiment [2], 4.93%; in experiment [3], 5.08%.

Consider `CN1CC=C(c2c[nH]c3ccc(Br)cc23)CC1`, for which the values for the inhibition in experiment [1], in experiment [2] and in experiment [3] were 1.93%, 0.19% and -0.72%, respectively.

For the molecule `CC[C@H]1CN2CC[C@H]1C[C@H]2C(O)c1cc(OC)nc2ccccc12` (stereo not given in full), the inhibition is -0.41% in experiment [1], 0.13% in experiment [2] and -0.23% in experiment [3].

`COc1ccc(CC(C)NCC(O)c2cccc(C(F)(F)F)c2)cc1` (stereo not given): the inhibition in experiment [1] worked out at 9.76%; in experiment [2], 8.74%; in experiment [3] it was 8.93%.

For `Fc1ccc2[nH]cc(CCN3CCC(CNCc4ccccc4)CC3)c2c1`, the inhibition amounted to 6.4% in experiment [1], 5.46% in experiment [2] and 1.2% in experiment [3].
